Screening data from PubChem.
MCF10A rereplic = induces DNA re-replication in MCF 10a normal breast cells; AID 624296; actives 2.9% (n = 350,000); Potency, µM (top dose mostly 46.1 µM), hits mostly activators; MCF 10A DNA re-replication, Hoechst nuclear intensity, 48 h; note: nearly all actives have a fitted effect of over 50% in size
Gal4-VP16 FLuc = Gal4-VP16 reporter inhibition counter-screen. Potency, µM (doses to about 53.6 µM), most hits filed as inhibitors. AID 2546. actives 3.5% (n = 310,000). Drosophila S2 Gal4-VP16 UAS-luciferase, luminescence, 20 h;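 note: Gal4-VP16 expression switched on by copper sulfate through the metallothionein promoter; nearly all actives have a fitted effect of over 50% in size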
IL1B secr inh = inhibitors of inflammasome signaling (IL-1 beta secretion); AID 743279; actives 4.7% (n = 360,000); THP-1 LPS/ATP IL-1B secretion, AlphaLISA, 16 h; active compounds read low; activity change, % at 57.5 µM; in the data active = activity change below about -50%; inconclusive = mostly about -30% to -49%
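Secreted IL-1B measured by AlphaLISA bead assay after 16 h compound exposure of THP-1 cells; compounds (final up to 57.5 uM) added 1 h before LPS (250 ng/mL) and ATP (1.25 mM) stimulation; lower signal means less secretion.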
SW480 rereplic = DNA re-replication induction in SW480 cells | actives 1.8% (n = 340,000) | Potency, µM (top dose mostly 46.1 µM), most hits filed as activators | SW480 DNA re-replication, Hoechst DNA content imaging, 48 h; note: nearly all actives have a fitted effect of over 55% in size
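Quantitative HTS format with DMSO vehicle controls; 48 hr drug incubation at 37 C, then 40 min Hoechst staining and scanning imager measurement at 405 nm excitation.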
RORg inh = inhibitors of mouse ROR gamma transcriptional activity; P51450; Drosophila S2 Gal4-RORgamma UAS-luciferase reporter, 20 h; Potency, µM (top dose mostly 53.6 µM), actives largely listed as inhibitors; actives 5.4% (n = 310,000); note: nearly all actives have a fitted effect of over 60% in size
Target sequence (P51450 whole entry, looked up, the tested form may be a part): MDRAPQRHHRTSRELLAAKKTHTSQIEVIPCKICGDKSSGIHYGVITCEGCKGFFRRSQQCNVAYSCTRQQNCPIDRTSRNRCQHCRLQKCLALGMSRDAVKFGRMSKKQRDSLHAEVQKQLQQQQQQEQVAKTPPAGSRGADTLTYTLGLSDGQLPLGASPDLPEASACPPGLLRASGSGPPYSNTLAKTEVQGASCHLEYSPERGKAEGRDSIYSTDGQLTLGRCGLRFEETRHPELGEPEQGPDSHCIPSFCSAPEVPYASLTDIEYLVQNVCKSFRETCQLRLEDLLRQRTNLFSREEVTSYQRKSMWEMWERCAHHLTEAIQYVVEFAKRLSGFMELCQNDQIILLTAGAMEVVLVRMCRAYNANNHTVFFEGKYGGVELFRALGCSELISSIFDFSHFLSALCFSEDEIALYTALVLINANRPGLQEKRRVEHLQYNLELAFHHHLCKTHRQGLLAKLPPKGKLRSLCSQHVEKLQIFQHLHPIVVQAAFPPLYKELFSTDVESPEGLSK
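ROR gamma transcriptional activity was tracked as Gal4-UAS luciferase output in stably transfected Drosophila Schneider cells, with compound added 1 hr before 700 uM copper sulfate induction and a 20 hr ambient-temperature incubation.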
Numbers stand for hits; n = inactive; u = inconclusive; x = no result given; [ ] = another dose, or the depositor's remark. Rows were chosen to be rich in hits. Some 11% of all compounds tested hit in one or more screens of this group. Unless noted, calls come from the whole dose curve; as a rule, active = well fitted curve in the direction sought with a large enough effect; inconclusive = small, poorly fitted or top-dose-only effect, or another doubt; inactive = no such curve, though single readings can be large; an effect the other way counts as inactive or inconclusive.

SMILES	MCF10A rereplic	Gal4-VP16 FLuc	IL1B secr inh	SW480 rereplic	RORg inh
O=C(Nc1ccon1)c1csc2c1CCCC2	n	n	n	n	n
CC1=CC2=NC(=O)/C(=C\c3cccn3CCOc3ccccc3)C(=N)N2O1	n	n	n	n	n
N#Cc1ccc(S(=O)(=O)N2CCCCC2c2cc(C(=O)NCc3ccccc3)no2)cc1 (stereo not given)	x	x	n	x	x
Cc1ccc(OCC(=O)Nc2ccc3c(c2)OCCO3)cc1C	n	n	-67.2	n	n
Cc1ccc(NC(=O)c2cc(NC(=O)c3ccco3)ccc2N2CCOCC2)cc1	u	n	n	n	n
CC(C)NC(=S)N/N=C1\CCCCC1C1CCCCC1 (stereo not given)	18.4µM	3.55µM	n	u	1µM
CC(C)Oc1ccc(C(CC(=O)O)c2ccc(F)cc2)cc1 (stereo not given)	n	n	n	n	n
CCN(CC(=O)Nc1ccccc1-c1ccccc1)Cc1nc2ccccc2c(=O)[nH]1	6.51µM	u	n	u	4.47µM
CCOc1cccc2sc(N(CCN(CC)CC)C(=O)c3ccc(S(=O)(=O)N4CCCCC4)cc3)nc12	n	n	n	n	n
Nc1ncc(-c2ccccc2)c(-c2ccc(O)cc2O)n1	u	n	-92	u	n
O=C(NCc1ccc(F)cc1F)[C@@H]1CCCN1C(=O)[C@@H]1CCCN1	x	x	n	x	x
Cc1oc(=O)cc(OCc2ccccc2)c1C	n	x	n	n	x
C=CCn1c(SCC(=O)Nc2ccc(-c3nc4ccc(C)cc4s3)cc2)nnc1-c1ccncc1	n	n	n	n	n
CN(C)CCNC(=O)c1ccc2c(=O)n(Cc3ccc(Cl)cc3)c(=S)[nH]c2c1	u	u	-63.0	23.1µM	u
O=C(c1ccc(OC2CCN(Cc3ccc(C(F)(F)F)cc3)CC2)cc1)N1CCCCC1	u	n	n	n	u
CC(C)C[C@@]12C(=O)N(c3cccc(Br)c3)C(=O)N1[C@H](c1ccc(F)cc1)[C@@H]1C(=O)N(C3CCCCC3)C(=O)[C@@H]12	n	x	n	n	x
CN(C)c1ncc2nc(-c3cccs3)c(=O)n(-c3ccccc3)c2n1	x	n	x	x	n
C=C(C)CNC(=S)N/N=C(\C)c1cccc(NC(C)=O)c1	n	u	n	n	10µM
COc1cccc(-c2sc3ccccc3c2-c2ccc(OCCN3CCCC3)cc2)c1	u	x	n	u	x
CCCNS(=O)(=O)c1ccc(CCC(=O)Nc2cc(Cl)ccc2Oc2ccccc2)cc1	8.2µM	n	n	n	u
O=C(NNC(=S)Nc1ccc(Br)cc1)c1ccc(N2CCOCC2)c([N+](=O)[O-])c1	u	13µM	n	n	13µM
COC(=O)c1sccc1NC(=S)N1CCN(c2cccc(C)c2C)CC1	4.1µM	n	n	u	n
Cn1cc(C(=O)c2ccc(Cl)cc2Cl)cc1C(=O)N/N=C(\N)COc1ccc(Cl)cc1	n	3.55µM	n	u	1.41µM
COc1cc(C2NC(=O)NC(c3ccccc3)=C2C(C)=O)c(Cl)cc1OCC(=O)O (stereo not given)	n	n	n	4.11µM	n
CC(Oc1ccc2c(c1)c1ccnc3c4ccccc4c(=O)n2c13)C(=O)NCCN1CCOCC1 (stereo not given)	1.64µM	u	-51.5	u	n
SMILES	MCF10A rereplic	Gal4-VP16 FLuc	IL1B secr inh	SW480 rereplic	RORg inh
CCN(CC(=O)NC(c1ccccc1)c1ccccc1)Cc1nc2ccccc2c(=O)[nH]1	u	11.2µM	n	n[9.22 µM]	2.51µM
CCCCOC(=O)c1ccc(NC(=S)NC(=O)c2ccco2)cc1	n	u	n	u	11.2µM
COc1cc2sc3cc(NCCCN4CCOCC4)ccc3c(=O)c2cc1OC	n	x	-75.5	u	x
Cc1c(Cl)cccc1NC(=S)N(CCN(C)C)C(C)c1ccccn1 (stereo not given)	n	u	n	n	13µM
O=C(CCCN1C(=O)/C(=C\c2cccs2)SC1=S)Nc1ccc(O)cc1	n	u	n	21µM	u
N#C/C(=C\c1ccc(O)cc1)C(=O)NCc1cccc(Cl)c1	n	n	n	n	n
